About 7,900 targets were measured; listed, in parts, are those with a hit and a random draw of the rest. About 0.6% of all pairs of compound and target were hits.
Legend:
Assay in all cases: log2 fold change, soluble protein after heating vs DMSO (PISA); higher = thermal stabilisation; K562 cells, 10 uM, 30 min; active = over 0.2 and 3.5 SD of the protein, either way, in both replicates (recomputed)
erlotinib = compound: C#Cc1cccc(Nc2ncnc3cc(OCCOC)c(OCCOC)cc23)c1 [erlotinib]
How it was run: (§1)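 K562 cells at 2×10^6 cells/mL were treated for 30 min with 10 μM compound, and aliquots were heated for 3 min over 48°C-58°C before pooling. Extraction used PBS with 0.5% NP-40 at 4°C, and soluble protein was the supernatant after 21,000xg for 90 min, measured by TMTpro 16plex LC-MS/MS with channel sums equalised. Thermal stability values, relative to control samples and from duplicates, are log2 fold changes.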

[1] = compound: C/C(=N\NC(=O)C1=CC(=CC=C1)S(=O)(=O)N2CCOCC2)/C3=C(C=CC(=C3)Cl)O
How it was run: as §1

[2] = compound: C1=CC(=C(C=C1Cl)C2=NC3=NC=CN=C3C(=N2)NC4=CC=NC=C4)F
How it was run: as §1

[3] = compound: C1=CC(=CC=C1C2=NC3=C(N2)C=C(C=C3)C(=O)N)OC4=CC=C(C=C4)Cl
How it was run: as §1

[4] = compound: C1=CC2=C(C=CC(=C2)/C=C\3/C(=O)NC(=NCC4=CC=CS4)S3)N=C1
How it was run: as §1

[5] = compound: C1=CC2=NC=CN=C2C=C1/C=C/3\C(=O)NC(=O)S3
How it was run: as §1

[6] = compound: C1=CC=C(C=C1)C2=NC(=C(N2)C3=CC=NC=C3)C4=CC(=C(C=C4)Cl)O
How it was run: as §1

[7] = compound: C1=CC=C2C(=C1)C3=NNC4=CC=CC(=C43)C2=O
How it was run: as §1

[8] = compound: C1CCN(C1)C(=O)NC2=CC=CC(=C2)NC3=NC=C(C(=N3)NCCC4=CN=CN4)Br
How it was run: as §1

[9] = compound: C1CN(CCC1(CC2=CC=C(C=C2)Cl)N)C3=NC=NC4=C3C=CN4
How it was run: as §1

IRAK-1-4 Inhibitor I = compound: C1COCCN1CCN2C3=CC=CC=C3N=C2NC(=O)C4=CC(=CC=C4)[N+](=O)[O-] [IRAK-1-4 Inhibitor I]
How it was run: as §1

ibrutinib = compound: C=CC(=O)N1CCC[C@@H](n2nc(-c3ccc(Oc4ccccc4)cc3)c3c(N)ncnc32)C1 [ibrutinib]
How it was run: as §1

[10] = compound: CC(=O)c1cnc2ccc(-c3cc(Cl)c(O)c(Cl)c3)nc2c1N[C@H]1CC[C@H](CN(C)C)CC1
How it was run: as §1

ralimetinib = compound: CC(C)(C)Cn1c(N)nc2ccc(-c3[nH]c(C(C)(C)C)nc3-c3ccc(F)cc3)nc21 [ralimetinib]
How it was run: as §1

[11] = compound: CC(C)(O)CC(=O)NCCn1ccc2ncnc(Nc3ccc(Oc4cccc(C(F)(F)F)c4)c(Cl)c3)c21
How it was run: as §1

[12] = compound: CC(C)C1=C2N=C(C=C(N2N=C1)NCC3=CC=CC=C3)NCCCCCCN
How it was run: as §1

[13] = compound: CC(C)C[C@@H](C=O)NC(=O)[C@H](CC(C)C)NC(=O)[C@H](CC(C)C)NC(=O)OCc1ccccc1
How it was run: as §1

pinometostat = compound: CC(C)N(C[C@H]1O[C@@H](n2cnc3c(N)ncnc32)[C@H](O)[C@@H]1O)[C@H]1C[C@@H](CCc2nc3cc(C(C)(C)C)ccc3[nH]2)C1 [pinometostat]
How it was run: as §1

[14] = compound: CC1=C(C(CC(=O)N1)C2=CC=C(C=C2)C(F)(F)F)C(=O)NC3=C(C=C4C(=C3)C=NN4)F
How it was run: as §1

[15] = compound: CC1=C(C2=C(C=C1)C(=O)C3=CC=CC=C3N2CCCN)C
How it was run: as §1

Measured: log2 fold change

PRPF40A (UniProt O75400)
Chain of UniProt O75400 (O75400 whole entry, looked up): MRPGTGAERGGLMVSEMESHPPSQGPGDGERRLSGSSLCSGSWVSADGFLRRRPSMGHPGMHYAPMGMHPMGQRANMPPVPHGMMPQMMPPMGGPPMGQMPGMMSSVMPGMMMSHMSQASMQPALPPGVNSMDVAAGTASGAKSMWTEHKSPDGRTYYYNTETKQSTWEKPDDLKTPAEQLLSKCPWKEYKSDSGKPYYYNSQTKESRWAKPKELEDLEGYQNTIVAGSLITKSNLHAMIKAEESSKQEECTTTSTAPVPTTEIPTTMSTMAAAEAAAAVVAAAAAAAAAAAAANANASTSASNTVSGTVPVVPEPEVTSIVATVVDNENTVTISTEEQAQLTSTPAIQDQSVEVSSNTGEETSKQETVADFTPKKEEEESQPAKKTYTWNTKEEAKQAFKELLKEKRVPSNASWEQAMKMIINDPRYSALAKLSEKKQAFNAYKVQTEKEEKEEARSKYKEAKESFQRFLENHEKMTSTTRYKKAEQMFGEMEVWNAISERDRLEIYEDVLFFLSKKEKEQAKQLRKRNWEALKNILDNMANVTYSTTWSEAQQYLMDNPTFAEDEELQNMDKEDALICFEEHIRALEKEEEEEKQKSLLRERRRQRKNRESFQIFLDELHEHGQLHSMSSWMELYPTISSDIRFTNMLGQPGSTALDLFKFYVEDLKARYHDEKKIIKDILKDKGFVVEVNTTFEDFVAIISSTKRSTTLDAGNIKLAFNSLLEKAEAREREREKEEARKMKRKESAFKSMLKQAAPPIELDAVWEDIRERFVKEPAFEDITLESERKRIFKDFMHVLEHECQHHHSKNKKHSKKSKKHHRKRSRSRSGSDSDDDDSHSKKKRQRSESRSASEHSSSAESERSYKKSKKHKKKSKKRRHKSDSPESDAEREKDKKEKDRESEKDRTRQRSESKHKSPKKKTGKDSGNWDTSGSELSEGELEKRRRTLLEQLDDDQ
inactive: erlotinib 0.082 | [1] 0.083 | [2] -0.087 | [3] 0.012 | [4] 0.032 | [5] 0.007 | [6] -0.037 | [7] -0.135 | [8] -0.129 | [9] -0.124 | IRAK-1-4 Inhibitor I -0.093 | ibrutinib -0.085 | [10] -0.149 | ralimetinib 0.095 | [11] -0.022 | [13] 0.043 | pinometostat -0.041 | [14] -0.034 | [15] 0.13
active: [12] -0.411

PPP4R3B (UniProt Q5MIZ7)
Chain of UniProt Q5MIZ7 (Q5MIZ7 whole entry, looked up): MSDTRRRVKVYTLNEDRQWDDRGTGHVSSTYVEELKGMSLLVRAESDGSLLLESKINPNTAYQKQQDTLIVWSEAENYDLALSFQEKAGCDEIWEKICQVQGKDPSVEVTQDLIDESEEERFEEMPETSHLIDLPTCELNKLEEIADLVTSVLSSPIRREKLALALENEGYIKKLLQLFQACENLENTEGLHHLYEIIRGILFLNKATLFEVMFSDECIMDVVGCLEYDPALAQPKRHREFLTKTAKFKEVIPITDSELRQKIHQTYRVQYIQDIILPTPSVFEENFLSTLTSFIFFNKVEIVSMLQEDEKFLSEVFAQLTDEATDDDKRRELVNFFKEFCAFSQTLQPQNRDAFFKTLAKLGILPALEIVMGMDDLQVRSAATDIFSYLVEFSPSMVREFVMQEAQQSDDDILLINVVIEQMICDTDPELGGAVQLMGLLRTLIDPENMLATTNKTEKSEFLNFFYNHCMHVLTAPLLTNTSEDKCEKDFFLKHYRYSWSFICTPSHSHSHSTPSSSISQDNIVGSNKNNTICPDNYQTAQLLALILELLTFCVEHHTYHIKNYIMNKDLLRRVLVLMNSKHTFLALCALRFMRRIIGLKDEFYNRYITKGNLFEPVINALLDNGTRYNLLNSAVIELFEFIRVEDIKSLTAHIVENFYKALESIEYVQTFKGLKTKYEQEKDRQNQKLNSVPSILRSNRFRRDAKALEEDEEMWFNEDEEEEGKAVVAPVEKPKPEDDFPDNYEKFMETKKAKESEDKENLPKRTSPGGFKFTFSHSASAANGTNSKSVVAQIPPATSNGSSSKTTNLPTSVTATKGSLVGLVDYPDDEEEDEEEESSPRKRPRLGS
inactive: erlotinib 0.022 | [1] 0.023 | [2] 0.013 | [3] -0.023 | [4] 0.083 | [5] 0.028 | [6] -0.023 | [7] -0.019 | [8] -0.003 | [9] -0.027 | IRAK-1-4 Inhibitor I 0.027 | ibrutinib -0.024 | [10] -0.018 | ralimetinib -0.014 | [11] 0.095 | [12] -0.069 | [13] -0.023 | pinometostat -0.021 | [14] 0.034 | [15] -0.069

PKN2 (UniProt Q16513)
Chain of UniProt Q16513 (Q16513 whole entry, looked up): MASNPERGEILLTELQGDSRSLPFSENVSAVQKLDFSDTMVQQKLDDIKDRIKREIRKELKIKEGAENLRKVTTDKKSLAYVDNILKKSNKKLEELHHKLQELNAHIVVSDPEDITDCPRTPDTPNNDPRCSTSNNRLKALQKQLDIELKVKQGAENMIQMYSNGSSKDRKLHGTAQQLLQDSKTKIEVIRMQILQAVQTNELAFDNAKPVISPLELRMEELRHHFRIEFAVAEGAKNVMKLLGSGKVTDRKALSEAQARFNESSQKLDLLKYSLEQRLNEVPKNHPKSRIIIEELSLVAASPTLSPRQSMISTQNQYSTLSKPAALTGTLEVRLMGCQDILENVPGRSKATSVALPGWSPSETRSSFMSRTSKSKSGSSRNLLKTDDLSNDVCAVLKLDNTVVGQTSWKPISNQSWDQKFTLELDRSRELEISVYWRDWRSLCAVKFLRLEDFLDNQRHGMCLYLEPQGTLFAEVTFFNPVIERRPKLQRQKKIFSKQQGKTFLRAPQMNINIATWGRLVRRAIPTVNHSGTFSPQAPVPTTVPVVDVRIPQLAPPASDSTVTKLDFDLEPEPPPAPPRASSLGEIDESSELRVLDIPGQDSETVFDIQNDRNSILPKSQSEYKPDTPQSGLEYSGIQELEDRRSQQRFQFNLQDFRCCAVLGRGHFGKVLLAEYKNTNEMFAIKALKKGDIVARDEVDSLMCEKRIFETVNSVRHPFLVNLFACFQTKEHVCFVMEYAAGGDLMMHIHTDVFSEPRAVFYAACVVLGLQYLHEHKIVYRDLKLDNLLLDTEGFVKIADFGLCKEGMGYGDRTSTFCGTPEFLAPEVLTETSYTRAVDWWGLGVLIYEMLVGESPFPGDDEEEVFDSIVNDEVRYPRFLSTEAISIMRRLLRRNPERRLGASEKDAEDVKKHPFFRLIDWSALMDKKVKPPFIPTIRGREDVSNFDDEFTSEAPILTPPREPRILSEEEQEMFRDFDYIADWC
active: [10] -0.797
inactive: erlotinib 0.067 | [1] 0.073 | [2] -0.019 | [3] -0.075 | [4] 0.076 | [5] -0.075 | [6] 0.07 | [7] -0.031 | [8] -0.033 | [9] -0.209 | IRAK-1-4 Inhibitor I -0.017 | ibrutinib -0.054 | ralimetinib 0.085 | [11] -0.042 | [12] -0.051 | [13] 0.085 | pinometostat 0.141 | [14] -0.025 | [15] -0.016

PIP4K2C (UniProt Q8TBX8)
Chain of UniProt Q8TBX8 (Q8TBX8 whole entry, looked up): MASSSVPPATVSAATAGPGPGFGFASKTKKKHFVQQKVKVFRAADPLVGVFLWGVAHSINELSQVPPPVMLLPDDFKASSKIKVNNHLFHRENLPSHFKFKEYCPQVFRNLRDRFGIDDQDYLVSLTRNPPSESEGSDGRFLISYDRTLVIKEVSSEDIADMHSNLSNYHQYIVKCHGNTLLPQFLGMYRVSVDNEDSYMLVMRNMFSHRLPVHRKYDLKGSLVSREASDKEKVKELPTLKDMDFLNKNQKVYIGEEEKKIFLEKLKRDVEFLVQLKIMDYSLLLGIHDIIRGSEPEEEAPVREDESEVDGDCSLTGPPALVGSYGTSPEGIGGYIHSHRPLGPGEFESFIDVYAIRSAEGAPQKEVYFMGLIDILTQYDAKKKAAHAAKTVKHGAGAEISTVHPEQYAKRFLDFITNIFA
inactive: erlotinib 0.482 | [1] -0.063 | [2] 0.023 | [3] -0.129 | [4] 0.059 | [5] 0.575 | [6] 0.139 | [7] 0.21 | [8] 0.493 | [9] -0.025 | IRAK-1-4 Inhibitor I 0.607 | ibrutinib 0.064 | ralimetinib -0.019 | [11] -0.14 | [12] 0.095 | [13] 0.003 | pinometostat -0.006 | [14] -0.106 | [15] 0.018
active: [10] 1.48

PCYT1A (UniProt P49585)
Chain of UniProt P49585 (P49585 whole entry, looked up): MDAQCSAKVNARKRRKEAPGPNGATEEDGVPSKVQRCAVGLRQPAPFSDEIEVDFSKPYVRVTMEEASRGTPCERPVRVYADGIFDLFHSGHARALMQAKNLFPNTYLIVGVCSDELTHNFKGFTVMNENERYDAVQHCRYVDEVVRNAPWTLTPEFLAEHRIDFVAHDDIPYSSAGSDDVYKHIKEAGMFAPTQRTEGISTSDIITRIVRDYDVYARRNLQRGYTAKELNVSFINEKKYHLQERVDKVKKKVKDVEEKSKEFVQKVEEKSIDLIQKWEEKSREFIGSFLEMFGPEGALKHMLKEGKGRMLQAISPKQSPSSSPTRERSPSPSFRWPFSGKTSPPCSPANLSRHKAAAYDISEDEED
inactive: erlotinib -0.014 | [1] 0.125 | [2] -0.03 | [3] -0.001 | [4] 0.019 | [5] 0.054 | [6] -0.09 | [7] -0.033 | [8] -0.043 | [9] -0.009 | IRAK-1-4 Inhibitor I 0.081 | ibrutinib -0.032 | [10] -0.007 | ralimetinib -0.072 | [11] -0.019 | [12] -0.163 | [13] 0.084 | pinometostat -0.005 | [14] 0.116 | [15] -0.137

PRKAR1A (UniProt P10644)
Chain of UniProt P10644 (P10644 whole entry, looked up): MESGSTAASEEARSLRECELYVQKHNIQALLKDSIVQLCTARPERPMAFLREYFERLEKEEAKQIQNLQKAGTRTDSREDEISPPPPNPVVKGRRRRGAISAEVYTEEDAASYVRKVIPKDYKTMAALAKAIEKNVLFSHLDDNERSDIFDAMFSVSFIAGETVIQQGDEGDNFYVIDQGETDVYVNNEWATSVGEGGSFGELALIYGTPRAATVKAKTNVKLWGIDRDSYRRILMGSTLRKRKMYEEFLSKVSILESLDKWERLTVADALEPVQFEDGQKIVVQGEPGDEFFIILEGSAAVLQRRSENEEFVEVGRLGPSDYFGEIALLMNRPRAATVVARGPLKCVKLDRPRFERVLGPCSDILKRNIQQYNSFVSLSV
inactive: erlotinib 0.078 | [1] -0.084 | [2] -0.037 | [3] -0.027 | [4] 0.116 | [5] 0.018 | [6] 0.066 | [7] 0.139 | [8] 0.128 | [9] -0.017 | IRAK-1-4 Inhibitor I -0.068 | ibrutinib 0.035 | [10] -0.049 | ralimetinib 0.268 | [11] 0.041 | [12] -0.149 | [13] 0.041 | pinometostat 0.131 | [14] -0.084 | [15] -0.127

PLCL1 (UniProt Q15111)
inactive: erlotinib 0.136 | [1] -0.122 | [2] 0.117 | [3] 0.095 | [4] -0.042 | [5] 0.007 | [6] 0.098 | [7] 0.051 | [8] 0 | [9] -0.376 | IRAK-1-4 Inhibitor I -0.007 | ibrutinib 0.31 | [10] 0.08 | ralimetinib 0.125 | [11] -0.329 | [12] -0.102 | [13] 0.089 | pinometostat 0.365 | [14] -0.086 | [15] -0.193

PCYT1B (UniProt Q9Y5K3)
Chain of UniProt Q9Y5K3 (Q9Y5K3 whole entry, looked up): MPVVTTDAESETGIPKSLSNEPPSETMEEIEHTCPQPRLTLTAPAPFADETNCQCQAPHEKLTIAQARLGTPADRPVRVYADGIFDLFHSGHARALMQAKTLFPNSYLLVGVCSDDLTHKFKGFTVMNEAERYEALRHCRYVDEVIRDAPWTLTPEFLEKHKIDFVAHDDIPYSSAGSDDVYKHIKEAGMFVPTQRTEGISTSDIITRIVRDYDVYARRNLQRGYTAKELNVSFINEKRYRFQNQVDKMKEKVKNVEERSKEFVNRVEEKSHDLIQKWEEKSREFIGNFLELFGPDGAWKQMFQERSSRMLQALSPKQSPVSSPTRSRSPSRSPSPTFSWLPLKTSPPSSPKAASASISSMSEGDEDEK
inactive: erlotinib 0.05 | [1] 0.068 | [2] -0.043 | [3] 0.023 | [4] 0.078 | [5] 0.079 | [6] -0.066 | [7] 0.004 | [8] 0.01 | [9] -0.003 | IRAK-1-4 Inhibitor I 0.014 | ibrutinib -0.029 | [10] -0.072 | ralimetinib 0.011 | [11] 0.001 | [12] -0.172 | [13] 0.027 | pinometostat -0.011 | [14] 0.058 | [15] -0.12

PELO (UniProt Q9BRX2)
Chain of UniProt Q9BRX2 (Q9BRX2 whole entry, looked up): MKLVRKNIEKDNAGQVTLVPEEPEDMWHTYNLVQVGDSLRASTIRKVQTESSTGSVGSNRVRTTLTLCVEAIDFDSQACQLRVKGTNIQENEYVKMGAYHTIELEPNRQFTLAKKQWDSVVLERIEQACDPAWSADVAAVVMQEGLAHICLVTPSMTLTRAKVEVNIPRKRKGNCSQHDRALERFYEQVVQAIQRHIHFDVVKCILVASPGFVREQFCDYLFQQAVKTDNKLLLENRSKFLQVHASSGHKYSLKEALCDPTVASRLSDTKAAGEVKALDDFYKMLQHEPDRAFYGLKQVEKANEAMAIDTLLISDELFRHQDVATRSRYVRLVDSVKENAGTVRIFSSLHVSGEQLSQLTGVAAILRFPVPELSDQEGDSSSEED
inactive: erlotinib 0.153 | [1] 0.017 | [2] -0.108 | [3] 0.074 | [4] 0.105 | [5] -0.104 | [6] 0.079 | [7] 0.021 | [8] -0.097 | [9] -0.058 | IRAK-1-4 Inhibitor I -0.073 | ibrutinib 0.071 | [10] -0.106 | ralimetinib 0.122 | [11] -0.128 | [13] 0.058 | pinometostat 0.201 | [14] 0.019 | [15] 0.088
active: [12] -0.361

From the supplement of paper PMC10849652
